This is an account of results in PubChem BioAssay.

The subject of assay [1] is Plasmodium falciparum Sir2 (PF13_0152, Sir2A). Put plainly: Plasmodium falciparum Sir2A binding compounds – biochemical, small-molecule microarray, 635 nm fluorescence, primary screen (AID 1098).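 Further: score merges spot fluorescence intensity with its signal-to-noise ratio.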 The settings on record: fluorescence 635 nm, higher = more signal.
Assay [2] is described as follows: probe aDKK1 binding to arrayed compounds – biochemical, biotinylated probe, 635/667 nm fluorescence, primary screen (AID 1099).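 Further: score merges 667nm spot fluorescence with signal to noise across triplicate slides.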 Conditions: small-molecule microarray, higher = more signal.
The nature of assay [3]: probe aCHRDL2 binding to arrayed compounds – biochemical, biotinylated probe, 635/667 nm fluorescence, primary screen (AID 1100). The settings on record: small-molecule microarray, higher = more signal.
The nature of assay [4]: change in splice reporter luminescence, either direction, cell-based, HEK293, spliceosome inhibition project, primary screen (AID 1101).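 Further: HEK293 cells carrying a splicing-competent luciferase reporter gene; test concentration not given here.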 Conditions: HEK293 splicing luciferase reporter, 24 h, higher = more signal, called active from +8 up or from −8 down. In general terms: Reporter assays use an easily measured gene product as a stand-in for the process of interest.
The target in assay [5] is Fibroblast growth factor 10 (Homo sapiens) (UniProt O15520). Put plainly: compounds binding fibroblast growth factor 10 – biochemical, small-molecule microarray, 635 nm fluorescence, primary screen (AID 1102). The settings on record: FGF10 binding, fluorescence 635 nm, higher = more signal.
The subject of assay [6] is glycogen synthase kinase-3 (GSK3A per assay name; protocol says GSK3B). Put plainly: compounds binding glycogen synthase kinase-3 – biochemical, small-molecule microarray, 635 nm fluorescence, GSK3A, primary screen (AID 1103). Further: the record names both GSK3A and GSK3B. The settings on record: fluorescence 635 nm, higher = more signal.
For assay [7], the target named is Epidermal growth factor receptor (Homo sapiens) (UniProt P00533). Put plainly: compounds binding epidermal growth factor receptor – biochemical, small-molecule microarray, 635 nm fluorescence, primary screen (AID 1104).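 Further: score merges 667 nm emission intensity with spot signal to noise over triplicate slides.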 Conditions: EGFR binding, higher = more signal.
For assay [8], the target named is Follistatin-related protein 3 (Homo sapiens) (UniProt O95633). Put plainly: compounds binding follistatin-related protein 3 – biochemical, small-molecule microarray, 635 nm fluorescence, primary screen (AID 1105).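 Further: score merges emission near 667 nm and signal to noise per printed spot across three slides.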 The settings on record: FSTL3 binding, higher = more signal.
For assay [9], the target named is Dickkopf-related protein 1 (Homo sapiens) (UniProt O94907). Put plainly: small molecules binding DKK1 protein – biochemical, small-molecule microarray, 635 nm fluorescence scan, primary screen (AID 1106).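 Further: score merges emission near 667 nm with signal to noise over three replicate slides.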 Conditions: higher = more signal.
Assay [10] deals with Inhibin beta A chain (activin A). As to the kind of experiment: small molecules binding activin A – biochemical, small-molecule microarray, 635 nm fluorescence scan, primary screen (AID 1107).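 Further: mouse activin A protein probed at 4.33 µg/mL on printed slides; score merges bound-protein fluorescence near 667 nm with spot signal-to-noise.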 Conditions: INHBA, higher = more signal.
Assay [11] relates to Human papillomavirus type 1a protein E7 (residues 44-93). Put plainly: small molecules binding HPV E7 44-93 – biochemical, small-molecule microarray, residues 44-93, 635 nm fluorescence, primary screen (AID 1108).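 Further: E7 fragment applied at 1 µg/mL in TBST for 1 h at 4 C; score combines spot fluorescence with its signal to noise ratio.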 Conditions: fluorescence 635 nm, higher = more signal.
Assay [12] in a line: hepatitis C replication reporter changes, two-sided – Huh7 cells, luciferase reporter, HCV replication inhibitor project, primary screen (AID 1109).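 Further: huh7 hepatoma cells harbouring a luciferase neomycin HCV replicon reporter; luciferase luminescence as measure of HCV replicon replication; test concentration not given here.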 Conditions: Huh7 HCV replicon luciferase reporter, 48 h; higher = more signal.
The target in assay [13] is Left-right determination factor 2 (Homo sapiens) (UniProt O00292). As to the kind of experiment: small molecules binding LEFTY2 protein – biochemical, small-molecule microarray, 635 nm fluorescence scan, primary screen (AID 1110). The settings on record: higher = more signal.
In assay [14] the target is Calmodulin-1 (Homo sapiens) (UniProt P0DP23). Put plainly: small molecules binding calmodulin-1 with EGTA – biochemical, small-molecule microarray, Cy5-labelled CALM1, profiling panel (AID 1111).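 Further: labelled calmodulin applied in Tris saline Tween buffer holding calcium plus EGTA and DTT.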 Conditions: Cy5-CALM1 binding fluorescence, higher = more signal.
Assay [15] has the same target. As to the kind of experiment: small molecules binding Ca-loaded calmodulin-1 – biochemical, small-molecule microarray, Cy5-labelled CALM1, plus calcium, artefact control for SMM control-protein annotation, profiling panel (AID 1112).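 Further: score merges spot fluorescence with signal to noise from triplicate slides.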 Conditions: Cy5-CALM1 binding fluorescence, higher = more signal.
A short description of assay [16]: probe aWnt5a binding to arrayed compounds – biochemical, biotinylated probe, 635/667 nm fluorescence, primary screen (AID 1113).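 Further: score merges 667 nm fluorescence intensity with signal-to-noise per printed feature.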 Conditions: small-molecule microarray, higher = more signal.
Assay [17] can be described thus: probe aShh binding to arrayed compounds – biochemical, biotinylated probe, 635/667 nm fluorescence, primary screen (AID 1114).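 Further: probe is biotin-labelled aShh protein from a stem cell growth factor screen; measures binding of labelled protein to compounds printed on the slide; score merges feature fluorescence at 667 nm with signal-to-noise.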 The settings on record: small-molecule microarray, higher = more signal.
The nature of assay [18]: probe aNog binding to arrayed compounds – biochemical, biotinylated probe, 635/667 nm fluorescence, primary screen (AID 1115).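 Further: probe is biotinylated aNog protein used at 0.15 µg/mL for 1 h at 4 C; z-score combines 667 nm fluorescence of each spot with its signal to noise.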 The settings on record: small-molecule microarray, higher = more signal.
Assay [19] has as its target Torsin-1A-interacting protein 1 (Homo sapiens) (UniProt Q5JTV8). Put plainly: compound microarray binding of lysate hLAP1 – cell lysate, small-molecule microarray, COS7 lysate, 635/667 nm fluorescence, primary screen (AID 1116). The settings on record: 635 nm fluorescence, higher = more signal.
For assay [20], the target named is Alpha-bungarotoxin (Bungarus multicinctus) (UniProt P60615). As to the kind of experiment: compounds binding labelled alpha-BTX control protein – biochemical, small-molecule microarray, Alexa647 label, 635/667 nm fluorescence, artefact control for SMM control protein annotation, profiling panel (AID 1117). Conditions: alpha-BTX-A647 binding fluorescence, higher = more signal.

Values joined by “and” are separate entries in the source; they are usually repeats but may differ in a detail not shown here. Equal values may be shown once. Active and inactive are the calls of the source.

Sequence of Dickkopf-related protein 1 (Homo sapiens) (O94907 whole entry, looked up): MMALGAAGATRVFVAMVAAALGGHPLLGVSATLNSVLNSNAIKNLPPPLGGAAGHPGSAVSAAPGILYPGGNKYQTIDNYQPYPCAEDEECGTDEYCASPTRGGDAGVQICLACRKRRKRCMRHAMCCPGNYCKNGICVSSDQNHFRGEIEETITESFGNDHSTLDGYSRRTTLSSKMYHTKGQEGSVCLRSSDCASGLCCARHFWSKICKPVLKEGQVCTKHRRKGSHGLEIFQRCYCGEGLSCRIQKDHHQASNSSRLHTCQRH
Sequence of Alpha-bungarotoxin (Bungarus multicinctus) (P60615 whole entry, looked up): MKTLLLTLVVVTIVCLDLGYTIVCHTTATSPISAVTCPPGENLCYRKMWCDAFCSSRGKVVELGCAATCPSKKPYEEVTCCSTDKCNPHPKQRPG
Sequence of Epidermal growth factor receptor (Homo sapiens) (P00533 whole entry, looked up): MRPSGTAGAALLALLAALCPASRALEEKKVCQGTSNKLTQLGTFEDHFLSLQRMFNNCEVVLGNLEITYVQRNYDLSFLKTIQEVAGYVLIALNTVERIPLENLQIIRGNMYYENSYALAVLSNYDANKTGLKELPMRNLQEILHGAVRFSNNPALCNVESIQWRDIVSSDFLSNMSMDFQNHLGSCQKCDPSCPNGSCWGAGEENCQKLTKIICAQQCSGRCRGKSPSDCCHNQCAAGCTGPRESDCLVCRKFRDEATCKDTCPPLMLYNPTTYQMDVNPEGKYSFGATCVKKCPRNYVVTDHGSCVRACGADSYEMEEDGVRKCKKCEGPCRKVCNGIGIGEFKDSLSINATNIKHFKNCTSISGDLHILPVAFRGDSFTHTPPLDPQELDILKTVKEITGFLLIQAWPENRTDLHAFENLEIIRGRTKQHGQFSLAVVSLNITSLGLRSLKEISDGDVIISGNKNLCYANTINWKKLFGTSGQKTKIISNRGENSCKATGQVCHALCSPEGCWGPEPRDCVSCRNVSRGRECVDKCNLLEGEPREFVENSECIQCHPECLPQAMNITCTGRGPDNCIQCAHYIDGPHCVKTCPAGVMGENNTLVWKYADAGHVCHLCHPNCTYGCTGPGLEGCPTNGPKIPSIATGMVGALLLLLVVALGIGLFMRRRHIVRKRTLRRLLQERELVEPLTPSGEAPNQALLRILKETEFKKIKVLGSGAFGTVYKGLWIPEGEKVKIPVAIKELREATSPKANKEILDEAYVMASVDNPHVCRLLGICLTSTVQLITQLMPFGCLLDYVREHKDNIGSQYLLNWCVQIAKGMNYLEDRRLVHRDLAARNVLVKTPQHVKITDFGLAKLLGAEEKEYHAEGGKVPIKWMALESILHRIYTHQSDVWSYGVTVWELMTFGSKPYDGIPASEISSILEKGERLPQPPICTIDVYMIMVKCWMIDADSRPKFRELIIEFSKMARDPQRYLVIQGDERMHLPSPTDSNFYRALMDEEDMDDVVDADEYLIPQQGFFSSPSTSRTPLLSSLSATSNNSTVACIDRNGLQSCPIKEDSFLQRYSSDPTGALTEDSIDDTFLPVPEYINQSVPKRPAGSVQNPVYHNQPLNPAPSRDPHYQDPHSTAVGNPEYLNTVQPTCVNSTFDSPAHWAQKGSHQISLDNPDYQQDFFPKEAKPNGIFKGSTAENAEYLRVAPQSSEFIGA
Sequence of Torsin-1A-interacting protein 1 (Homo sapiens) (Q5JTV8 whole entry, looked up): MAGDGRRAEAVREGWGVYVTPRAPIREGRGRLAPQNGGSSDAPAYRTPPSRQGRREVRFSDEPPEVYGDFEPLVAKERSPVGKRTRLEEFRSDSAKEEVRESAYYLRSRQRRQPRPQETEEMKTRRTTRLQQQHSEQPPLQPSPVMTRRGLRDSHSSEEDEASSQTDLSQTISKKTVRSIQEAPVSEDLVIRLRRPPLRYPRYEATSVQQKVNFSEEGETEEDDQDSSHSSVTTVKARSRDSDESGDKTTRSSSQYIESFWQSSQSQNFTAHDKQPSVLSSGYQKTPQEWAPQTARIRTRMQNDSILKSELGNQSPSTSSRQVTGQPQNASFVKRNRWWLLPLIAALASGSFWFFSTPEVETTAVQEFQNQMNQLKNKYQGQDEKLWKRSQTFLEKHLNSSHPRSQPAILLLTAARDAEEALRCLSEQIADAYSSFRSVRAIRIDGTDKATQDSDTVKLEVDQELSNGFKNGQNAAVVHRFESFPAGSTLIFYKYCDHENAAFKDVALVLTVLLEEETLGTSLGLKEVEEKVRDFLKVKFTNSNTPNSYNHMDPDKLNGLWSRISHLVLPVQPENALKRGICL
Sequence of Follistatin-related protein 3 (Homo sapiens) (O95633 whole entry, looked up): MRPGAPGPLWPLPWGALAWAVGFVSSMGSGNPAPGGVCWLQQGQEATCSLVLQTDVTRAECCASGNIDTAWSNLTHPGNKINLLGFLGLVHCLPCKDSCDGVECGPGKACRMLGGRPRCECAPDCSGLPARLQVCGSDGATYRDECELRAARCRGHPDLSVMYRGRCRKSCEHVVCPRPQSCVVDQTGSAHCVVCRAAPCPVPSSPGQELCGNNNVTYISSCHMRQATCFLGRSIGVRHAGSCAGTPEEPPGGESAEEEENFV
Sequence of Fibroblast growth factor 10 (Homo sapiens) (O15520 whole entry, looked up): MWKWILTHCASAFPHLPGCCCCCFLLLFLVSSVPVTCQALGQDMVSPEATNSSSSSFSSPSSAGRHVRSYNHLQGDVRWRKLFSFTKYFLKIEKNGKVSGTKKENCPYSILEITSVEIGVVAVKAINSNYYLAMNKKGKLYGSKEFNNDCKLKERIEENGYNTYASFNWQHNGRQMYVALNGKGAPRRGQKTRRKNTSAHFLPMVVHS
Sequence of Left-right determination factor 2 (Homo sapiens) (O00292 whole entry, looked up): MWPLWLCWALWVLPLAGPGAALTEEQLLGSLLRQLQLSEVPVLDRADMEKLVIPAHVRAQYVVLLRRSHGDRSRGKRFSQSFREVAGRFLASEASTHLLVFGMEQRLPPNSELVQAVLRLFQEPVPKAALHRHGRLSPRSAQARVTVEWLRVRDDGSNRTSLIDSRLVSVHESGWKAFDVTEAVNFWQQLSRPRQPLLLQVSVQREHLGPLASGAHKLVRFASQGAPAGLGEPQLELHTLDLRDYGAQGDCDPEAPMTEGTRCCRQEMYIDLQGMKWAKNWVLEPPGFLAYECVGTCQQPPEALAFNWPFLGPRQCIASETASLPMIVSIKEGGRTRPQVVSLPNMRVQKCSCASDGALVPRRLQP

As to `Cc1cc2c(nc1C)CCCN2CC(C)ON=C[C@@H](C)[C@H](OCc1ccccc1)C(C)C` (stereo not given in full), the composite z-score in assay [1] was -0.146; in assay [2], -0.14; in [3], -0.499; in assay [5] it was -0.375; in assay [6] it was -0.857; in assay [7] it was 0.0333. In addition, the composite z-score in assay [8] is -0.0161; in assay [9], 0.227; in assay [10], 0.622; in assay [11] it was -1.88; in assay [13] it was 0.339; in assay [14] it was -0.398. Besides, the composite z-score in assay [15] was -0.304; in assay [16] it was -0.0125; in assay [17] it was -0.0035; in assay [18] it was 0.0811; in assay [19], -0.0342; in assay [20] it was -0.0161. In addition, the z-score in [4] was 0.332 (inactive); in assay [12], -1.26.
With `O=c1n(-c2ccccc2)c(=O)n2n1CC[C@@H]1C(=NOC[C@@H](O)COCc3ccco3)[C@H]3O[C@H]3[C@@H](O)[C@@H]12`, the composite z-score in assay [1] is 0.981 and 1.38; in assay [2] it was -0.418 and -0.503; in [3], -0.929 and -0.662; in [5], 0.526 and -0.556; in assay [6], 0.605 and -0.449; in assay [7], 0.634 and 0.518. Also, the composite z-score in assay [8] is 0.973 and 0.426; in [9] it was 1.24 and 0.48; in assay [10], 0.467 and 0.442; in assay [11], 0.334 and -1.78; in [13], 0.549 and 0.474; in assay [14], -0.288 and -0.601. Moreover, the composite z-score in assay [15] is -1.31 and -0.958; in assay [16], -0.0659 and -0.0276; in assay [17] it was -0.367 and -0.0035; in assay [18], -0.261 and -0.0733; in [19], 0.721 and 0.223; in assay [20] it was 0.719 and 0.0807. Also, the z-score in assay [4] was -1.51 (inactive) and 0.0711 (inactive); in assay [12], 0.273 and -3.95.
Turning to `C=CCN(C(=O)C1N(CCCCCCO)C(=O)C2C(C(=O)O)C3C=CC21O3)c1ccc(OC)cc1` (stereo not given), the composite z-score in [1] is 1.04 and -1.32; in assay [2], 0.0787 and 0.332; in assay [3] it was 1.27 and 1.18; in assay [5] it was -0.791 and -1.26; in assay [6], -0.329 and -0.852; in assay [7], -2.79 and -2.32. Further, the composite z-score in assay [8] was -2.58 and -1.84; in assay [9] it was -2.84 and -2.35; in assay [10], -1.71 and -1.78; in assay [11], -0.862 and -1.21; in assay [13], -3.9 and -3.75; in assay [14], -0.0411 and -1.13. Also, the composite z-score in assay [15] is 0.734 and 0.0742; in assay [16], -0.224 and -0.124; in assay [17] it was -0.0011 and 0.551; in [18], 0.692 and 0.838; in assay [19], 2.83 and 1.74; in assay [20], -2.05 and -1.37. Further, the z-score in assay [4] is -1.67 (inactive) and -0.118 (inactive); in [12], -0.67 and -0.824.
For `C=CCN(C(=O)C1N(c2c(Cl)cccc2CO)C(=O)C2C(C(=O)O)C3C=CC21O3)c1ccc(OC)cc1` (stereo not given), the composite z-score in assay [1] is 1.51 and -0.251; in assay [2] it was -0.0248 and -0.257; in assay [3] it was 0.804 and 0.73; in [5], -1.56 and -2.01; in assay [6], -1.29 and -0.754; in assay [7], -1.86 and -2.26. The composite z-score was -1.4 and -2.14 in [8]; -1.99 and -2.35 in [9]; -1.12 and -3.24 in assay [10]; -0.716 and -1.82 in assay [11]; -2.79 and -1.79 in assay [13]; -0.746 and -0.798 in assay [14]. The composite z-score in [15] is -0.0974 and 0.407; in [16], -0.355 and -0.242; in assay [17], -0.487 and -0.336; in assay [18] it was -0.218 and -0.24; in assay [19], -0.809 and -0.822; in assay [20], -0.64 and -2.45. For the same compound, the z-score is -1.1 (inactive) and -0.88 (inactive) in [4]; -1.14 and -0.0856 in assay [12].
Turning to `C=CCN(CCCCC)C(=O)C1N(c2ccc(CCO)cc2)C(=O)C2C(C(=O)O)C3C=CC21O3` (stereo not given), the composite z-score in assay [1] is 0.122 and -0.0398; in assay [2], -0.244 and -0.184; in assay [3], 0.976 and 0.99; in assay [5] it was -1.01 and -1.64; in assay [6], -1.29 and -1.34; in assay [7] it was -1.23 and -1.1. Moreover, the composite z-score in assay [8] is -0.937 and -1.43; in assay [9] it was -1.6 and -1.19; in [10], -1.49 and -1.34; in assay [11] it was -0.351 and -0.928; in [13], -2.25 and -3.05; in assay [14], -1.51 and -0.989. Further, the composite z-score in assay [15] is -0.455 and -0.143; in assay [16], -0.23 and -0.316; in assay [17], -0.0769 and -0.0866; in assay [18] it was -0.387 and -0.332; in assay [19], 0.143 and 0.422; in [20], -2.97 and -1.37. Also, the z-score in assay [4] is -0.296 (inactive) and 0.494 (inactive); in assay [12], 0.471 and -0.235.
